# Measurements taken from PubChem BioAssay.
# Records with an inconclusive call do not appear. Active and inactive are the calls of the source. Unless noted, the limit is not given here; nearly all actives have AC50 up to about 26 µM.
# Tests used:
# [1] = growth inhibition of DIPG glioma cells, dose response, cell-based, SU-DIPG-XVII, MIPE5.0, CellTiter-Glo, qHTS (AID 1347060); details: SU-DIPG-XVII viability, CellTiter-Glo ATP luminescence;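 also: cells exposed to compound for 48 hours before viability readout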
# [2] = growth inhibition of DIPG glioma cells, dose response, cell-based, SU-DIPG-XIII, MIPE5.0, CellTiter-Glo, qHTS (AID 1347064; cut-off not given, nearly all actives have AC50 up to about 23 µM;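 also: cells exposed to compound for 48 hours before the viability read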); details: SU-DIPG-XIII viability, CellTiter-Glo ATP luminescence
# [3] = viability loss in pontine glioma line – cell-based, SU-DIPG-XXV, MIPE5.0, CellTiter-Glo, qHTS, dose response (AID 1347065); details: CellTiter-Glo ATP luminescence;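 also: cells exposed to compound for 48 hours before ATP readout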
# [4] = JHH-DIPG-1 glioma cell viability, MIPE5.0 library, CellTiter-Glo luminescence, qHTS (AID 1347067); details: JHH-DIPG-1 glioma viability, CellTiter-Glo ATP luminescence;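 also: cells exposed to compound for 48 hours before readout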
# [5] = SU-DIPG-XXV glioma cell viability, MIPE5.0 library, qHTS (AID 1347068; cut-off not given, nearly all actives have IC50 up to about 30 µM;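 as to IC50: cells exposed to compound for 48 hours before viability readout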)
# [6] = LFS_MB_P medulloblastoma growth inhibition, cell-based, chromothripsis tumors, cisplatin or BGB combos (AID 1671449; in the data active = inhibition above about 80%;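 also: cells exposed for 96 hours; 0% = vehicle DMSO and 100% = killing by high DMSO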); details: LFS_MB_P medulloblastoma cells
# [7] = HDN33 neuroblastoma growth inhibition, cell-based, chromothripsis tumors, cisplatin or BGB combos (AID 1671450; in the data active = inhibition above about 80%;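 also: cells exposed to compound for four days; 0% = vehicle DMSO and 100% = cell killing by high DMSO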); details: HDN33 neuroblastoma cells, stronger effect = higher value
# [8] = ICB984 medulloblastoma cell growth inhibition, synergistic combos for chromothripsis tumors, cisplatin or BGB combos (AID 1671451; call rule not given here;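 also: cells exposed for 96 hours before readout; 0% = vehicle DMSO and 100% = killing by high DMSO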); details: ICB984 medulloblastoma cells, drug combinations, stronger effect = higher value
# [9] = LFS_MB_1R medulloblastoma cell growth inhibition, synergistic combos for chromothripsis tumors, cisplatin or BGB combos (AID 1671452; in the data active = inhibition above about 80%;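 also: cells exposed for 96 hours before readout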); details: LFS_MB_1R medulloblastoma cells, stronger effect = higher value
# [10] = HTB85 osteosarcoma cell growth inhibition, synergistic combos for chromothripsis tumors, BGB or cisplatin IC20 combos (AID 1671453; in the data active = inhibition above about 80%;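 also: cells exposed for 96 hours before readout; 0% = vehicle DMSO and 100% = high DMSO killing control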); details: HTB85 osteosarcoma cells, drug combinations, stronger effect = higher value
# [11] = CRL2098 osteosarcoma cell growth inhibition, synergistic combos for chromothripsis tumors, BGB or cisplatin IC20 combos (AID 1671454; in the data active = inhibition above about 80%;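 also: cells exposed for 96 h before readout; 0% = vehicle DMSO and 100% = killing by high DMSO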); details: CRL2098 osteosarcoma cells, drug combinations, stronger effect = higher value
# [12] = HD-MB03 medulloblastoma cell growth inhibition, synergistic combos for chromothripsis tumors, BGB or cisplatin IC20 combos (AID 1671455; in the data active = inhibition above about 83%;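 also: 0% = vehicle DMSO and 100% = high DMSO as cytotoxic control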); details: HD-MB03 medulloblastoma cells, stronger effect = higher value
# [13] = UWB1.289 ovarian carcinoma cell growth inhibition, synergistic combos for chromothripsis tumors, BGB or cisplatin combos (AID 1671456; in the data active = inhibition above about 80%;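 also: cells exposed to compound for four days; 0% = vehicle DMSO and 100% = killing by high DMSO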); details: UWB1.289 ovarian carcinoma cells, stronger effect = higher value
# [14] = MDA-MB-436 breast carcinoma cell growth inhibition, synergistic combos for chromothripsis tumors, BGB or cisplatin combos (AID 1671458; call rule not given here;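 also: cells exposed for 96 hours; 0% = vehicle DMSO and 100% = killing by high DMSO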); details: MDA-MB-436 breast carcinoma growth inhibition, drug combinations, stronger effect = higher value
# [15] = growth inhibition of BT084 medulloblastoma cells, cell-based, ICGC_MB145, cisplatin and BGB IC40 combos (AID 1671461; in the data active = inhibition above about 80%;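 also: cells exposed to drugs for 96 hours; 0% = vehicle DMSO and 100% = high DMSO full killing control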); details: drug combinations, stronger effect = higher value
# [16] = growth inhibition of RCMB18 medulloblastoma cells, cell-based, cisplatin and BGB IC40 combos (AID 1671462; in the data active = inhibition above about 80%;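 also: cells exposed to compound for four days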); details: stronger effect = higher value
# [17] = growth inhibition of CRL1545 osteosarcoma cells, cell-based, cisplatin and BGB IC20 combos (AID 1671464; in the data active = inhibition above about 80%;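 also: cells exposed to compound for 96 hours before readout; 0% = vehicle DMSO and 100% = high DMSO killing control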); details: stronger effect = higher value
# [18] = measured here: combination with BGB IC40, at 0.05 µM
# [19] = measured here: with BGB IC20 combination, at 0.5 µM
# [20] = measured here: with cisplatin IC20 combination, at 0.5 µM
# [21] = measured here: combination with cisplatin, at 0.5 µM
smiles,measurement,setting,value
CCN1CCN(Cc2ccc(NC(=O)c3ccc(C)c(NC(=O)c4cncc(-c5cccs5)c4)c3)cc2C(F)(F)F)CC1,AC50,[1],5.9 µM (active)
same,AC50,[2],14.8 µM (active)
same,AC50,[3],1.05 µM (active)
same,AC50,[4],2.63 µM (active)
same,IC50,[5],4.17 µM (active)
Cc1[nH]c(/C=C2\C(=O)Nc3ccc(F)cc32)c(C)c1C(=O)NC[C@H](O)CN1CCOCC1,AC50,[1],13.2 µM (active)
same,AC50,[2],18.6 µM (active)
same,AC50,[3],7.42 µM (active)
same,AC50,[4],16.6 µM (active)
same,outcome,[5],inactive
CN(C)C/C=C/C(=O)Nc1ccc(C(=O)Nc2cccc(Nc3ncc(Cl)c(-c4c[nH]c5ccccc45)n3)c2)cc1,AC50,[1],0.263 µM (active)
same,AC50,[2],0.209 µM (active)
same,AC50,[3],0.209 µM (active)
same,AC50,[4],0.263 µM (active)
same,IC50,[5],0.295 µM (active)
same,inhibition,"[6]; at 0.5 µM, stronger effect = higher value",-12.9% (inactive)
same,inhibition,"[6]; measured here: combination with BGB IC20, at 0.005 µM",-29.1%
same,inhibition,"[6]; measured here: combination with BGB IC40, at 0.005 µM",-64.8%
same,inhibition,[6]; [18],7.86%
same,inhibition,"[6]; measured here: combination with cisplatin, at 0.5 µM, stronger effect = higher value",-42.5%
same,inhibition,"[6]; measured here: combination with cisplatin, at 5 µM, stronger effect = higher value",89.6%
same,inhibition,"[7]; BGB combo, at 5 µM",97.3%
same,inhibition,[7]; at 0.5 µM,42.9% (inactive)
same,inhibition,"[7]; cisplatin combo, at 5 µM",98.3%
same,inhibition,[7]; [19],43.5%
same,inhibition,[7]; [20],38.3%
same,inhibition,"[7]; single agent, at 5 µM",98.9%
same,inhibition,"[8]; BGB IC20 combo, at 0.005 µM",97.6%
same,inhibition,"[8]; BGB IC40 combo, at 0.005 µM",98.3%
same,inhibition,"[8]; BGB IC40 combo, at 0.05 µM",102%
same,inhibition,[8]; at 0.5 µM,-27.1% (inactive)
same,inhibition,"[8]; cisplatin combo, at 0.05 µM",102%
same,inhibition,"[8]; cisplatin combo, at 0.5 µM",-38.3%
same,inhibition,"[8]; cisplatin combo, at 5 µM",33.8%
same,inhibition,"[8]; measured here: 5 uM single agent, at 5 µM",11.6%
same,inhibition,[9]; at 0.5 µM,103% (active)
same,inhibition,[9]; [18],23.8%
same,inhibition,[9]; [21],101%
same,inhibition,"[9]; measured here: combination with cisplatin, at 5 µM",97.5%
same,inhibition,[10]; at 0.5 µM,91.8% (active)
same,inhibition,"[10]; measured here: with BGB IC20, at 0.5 µM",89.2%
same,inhibition,"[10]; measured here: with BGB IC20, at 5 µM",99.9%
same,inhibition,"[10]; measured here: with cisplatin IC20, at 0.5 µM",92.7%
same,inhibition,"[10]; measured here: with cisplatin IC20, at 5 µM",99.8%
same,inhibition,"[10]; single agent, at 5 µM",100%
same,inhibition,[11]; at 0.5 µM,41.6% (inactive)
same,inhibition,"[11]; measured here: combination with BGB at IC20, at 0.5 µM",72.6%
same,inhibition,"[11]; measured here: combination with cisplatin at IC20, at 0.5 µM",29.6%
same,inhibition,[12]; at 0.5 µM,64.6% (inactive)
same,inhibition,"[12]; measured here: combo with BGB at IC20, at 0.5 µM",57.2%
same,inhibition,"[12]; measured here: combo with cisplatin at IC20, at 0.5 µM",71.3%
same,inhibition,[13]; at 0.5 µM,74.6% (inactive)
same,inhibition,"[13]; measured here: inhibition with BGB combination, at 0.05 µM",9.81%
same,inhibition,"[13]; measured here: inhibition with cisplatin combination, at 0.05 µM",0.164%
same,inhibition,[14]; at 0.5 µM,57.8% (inactive)
same,inhibition,"[14]; measured here: BGB combination, at 0.5 µM",51.4%
same,inhibition,"[14]; measured here: BGB combination, at 5 µM",40.9%
same,inhibition,"[14]; measured here: cisplatin combination, at 0.5 µM",50.4%
same,inhibition,"[14]; measured here: cisplatin combination, at 5 µM",69.8%
same,inhibition,[15]; at 0.5 µM,32.3% (inactive)
same,inhibition,"[15]; cisplatin combination, at 0.5 µM",10%
same,inhibition,"[15]; cisplatin combination, at 5 µM",35.4%
same,inhibition,"[15]; measured here: BGB IC40 combination 0.05 uM, at 0.05 µM",15.5%
same,inhibition,"[15]; single agent, at 5 µM",89%
same,inhibition,[16]; at 0.5 µM,66.8% (inactive)
same,inhibition,"[16]; cisplatin combo, at 5 µM",71.7%
same,inhibition,"[16]; measured here: BGB IC40 combination, at 0.05 µM",52.8%
same,inhibition,[16]; [21],69.4%
same,inhibition,"[16]; single agent, at 5 µM",89.7%
same,inhibition,[17]; at 0.5 µM,80.7% (active)
same,inhibition,[17]; [19],72.6%
same,inhibition,[17]; [20],84.4%
same,inhibition,"[17]; single agent, at 0.05 µM",-55.9%
same,inhibition,"[17]; single agent, at 5 µM",99.8%
